# High-throughput results deposited in PubChem by National Center for Advancing Translational Sciences (NCATS).
# The list is not random: actives were taken first. Their share in the collection is about 7.9%.
# HT1080NT lethal – qHTS for induction of synthetic lethality in tumor cells producing 2HG: qHTS for the HT-1080-NT fibrosarcoma cell line; HT-1080-NT fibrosarcoma viability, CellTiter-Glo ATP luminescence, 48 h; Potency, µM (top dose mostly 46.1 µM), without a hit: at the top dose activity, negative = less viability, actives largely listed as cytotoxic; actives 1.6% (n = 360,000);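 further: NT is the 2HG producing partner of a matched IDH1 knockdown line; 0% = DMSO-treated cells and -100% = media-only wells without cells; nearly all actives have a fitted effect of over 55% in size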
#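 Compounds were tested in concentration-response format on HT-1080-NT cells for 48 hours at 37 degrees C. Cell viability came from CellTiter-Glo luminescence; curves were classified by r2, response magnitude and activity.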
# HT1080 IDH1KD tx – qHTS for induction of synthetic lethality in tumor cells producing 2HG: qHTS for the HT-1080-IDH1KD cell line; HT-1080 IDH1 knockdown viability, ATP luminescence, 48 h; Potency, µM (top dose mostly 46.1 µM), for inactives: at the highest dose activity, negative = toxicity, actives largely listed as cytotoxic; actives 2% (n = 360,000);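 further: 0% = DMSO wells and -100% = cell-free medium wells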
#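 Assay cells: HT-1080 with IDH1 knockdown, 750 per well, RPMI/5% FBS. Exposure: 48 h at 37 °C following 2 h pre-incubation. Read: CellTiter-Glo luminescence; fitted concentration-response, curve class assigned.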
# SW480 rerep – A quantitative high throughput screen for small molecules that induce DNA re-replication in SW480 colon adenocarcinoma cells; Potency, µM (series often up to 46.1 µM), for inactives: at the top dose re-replication activation, most hits filed as activators; SW480 DNA re-replication, Hoechst DNA content imaging, 48 h; AID 624297, 2012; actives 1.8% (n = 340,000); further: % of control where 0% means no effect; nearly all actives have a fitted effect of over 55% in size
#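 First, 250 cells per well were seeded. Next, compound or vehicle (23 nL) was pinned in, plates sat 48 hr at 37 C. Finally Hoechst was added for 40 min before fluorescence scanning.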
# KB-3-1 cytotox – qHTS assay for MDR1-selective chemotherapeutics: Primary screen using the parental adenocarcinoma cell KB-3-1; KB-3-1 viability, CellTiter-Glo ATP luminescence, 72 h; Potency, µM (titrated, usually from 46.1 µM), most hits filed as cytotoxic; actives 1.4% (n = 400,000); further: on the % scale 0 is the no-effect control and ±100 the full control effect; nearly all actives have a fitted effect of over 60% in size
#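 Parental KB-3-1 adenocarcinoma cells in phenol-red-free DMEM with 10% FBS were pin-treated with compounds at several concentrations, incubated 72 h at 37 °C, and viability read by CellTiter-Glo luminescence; concentration-effect curves were fitted after normalization.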
# MCF10A rerep – A quantitative high throughput screen for small molecules that induce DNA re-replication in MCF 10a normal breast cells. actives 2.9% (n = 350,000). MCF 10A DNA re-replication, Hoechst nuclear intensity, 48 h. Potency, µM (titrated, usually from 46.1 µM), without a hit: top-dose activity, positive = re-replication, most hits filed as activators. AID 624296, 2012; further: % of control where 0% means no effect; nearly all actives have a fitted effect of over 50% in size
# KB-V1 cytotox – qHTS assay for MDR1-selective chemotherapeutics: Primary screen using the drug-selected MDR subline cells KB-V1; KB-V1 MDR cells viability, CellTiter-Glo, 72 h; Potency, µM (top dose mostly 46.1 µM), most hits filed as cytotoxic; actives 3.4% (n = 400,000); AID 1347076, 2019; further: on the % scale 0 is the no-effect control and ±100 the full control effect; nearly all actives have a fitted effect of over 60% in size
#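 Cytotoxicity via CellTiter-Glo luminescence after 72 h compound exposure at 37 degrees C. Cells: drug-selected KB-V1 line, DMEM phenol-red free plus 10% FBS. Compounds tested at multiple concentrations; normalized data fitted to concentration-effect curves.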
# Numbers without * were called inactive; i = inactive; u = inconclusive; x = no result shown; [ ] = dose if it differs, or a comment. The call rests on the fitted dose curve; in most records, active means well fitted curve in the direction sought with a large enough effect; inconclusive means small, poorly fitted or top-dose-only effect, or another doubt; inactive means no such curve, though single readings can be large; an effect the other way counts as inactive or inconclusive. Potency means the concentration at half of the fitted maximal effect.
SMILES,HT1080NT lethal,HT1080 IDH1KD tx,SW480 rerep,KB-3-1 cytotox,MCF10A rerep,KB-V1 cytotox
COc1ccc(OC)c(C(=O)c2coc3ccc(O)cc23)c1,u,u,u,u,u,10µM*
CC(=O)Nc1cc(-c2ccc(CO)cc2)cn2c(-c3ccc(F)c(Cl)c3)cnc12,33µM*,u,x,i,x,i
CN(C)c1ccc(/C=C/c2cc[n+]([O-])c3ccccc23)cc1,x,x,x,i,x,u
COC(=O)c1ccc(C(=O)NC2CCCc3c2cnn3-c2ccc(C)c(C)c2)cc1 (stereo not given),15µM*,23µM*,6.5µM*,1.6µM*,2.3µM*,5.2µM*
CCCNC(=O)c1ccc2c(c1)N=C(CCC)c1ccccc1S2,x,x,x,0.73µM*,x,i
COc1ccc(C(=O)NNC(=S)NC(=O)c2ccc(F)cc2)cc1Br,u,u,-22%,i,10%,u
Cc1ccccc1OCc1nc2ccccc2c(=O)n1/N=C/c1cn[nH]c1-c1ccccc1,u,u,u,u,u,13µM*
CN(C)c1ccc(/C=N/OC(=O)Nc2ccccc2Cl)cc1,0%,-6%,-1%,23µM*,1%,u
COc1cc(NC(=O)c2cc(-c3cccs3)on2)cc(OC)c1OC,-23%,-29%,u,u,u,6.5µM*
CCNC(=S)Nc1ccc(C)c(S(=O)(=O)Nc2ccccc2OC)c1,7%,-10%,-4%,i,17%,i
COc1ccc(NC(=O)CCCN2C(=O)CN(C)C2=O)cc1Cl,12%,13%,-7%,i,-3%,u
Cc1cccc(NC(=O)c2cccc(S(=O)(=O)Nc3c(C)n(C)n(-c4ccccc4)c3=O)c2)c1,1%,3%,-2%,i,0%,15µM*
O=C1COc2ccc(C(=O)CSc3nc4ccccc4c(=O)n3-c3ccc(Cl)c(Cl)c3)cc2N1,0%,1%,18µM*,i,13µM*,u
Cc1ccc2occ(CC(=O)N(Cc3ccc(Cl)cc3)Cc3ccco3)c2c1,x,x,x,i,x,u
N#Cc1c(C(F)(F)F)cc(=O)n2c1[nH]c1ccccc12,4.6µM*,26µM*,u,i,18µM*,i
Cc1nnc(SCC(=O)Nc2cccc(S(=O)(=O)N3CCCC3)c2)n1C1CC1,10%,5%,x,i,x,i
CC(C)NC(=O)c1ccc2c3n(nc2c1)-c1ccccc1CO3,u,u,-13%,u,24%,5.8µM*
CCn1c(=O)c2cc(C(=O)NCCOC)sc2c2ccccc21,14%,6%,-9%,i,13%,i
Clc1ccc(CN2C3=NCCCN3c3ccccc32)cc1,u,-27%,-2%,u,5%,i
O=C(N/N=C/c1ccccc1O)C(=O)N1CCCCCC1,u,8.2µM*,5.8µM*,u,17%,i
CSc1ncc2[nH]c(C(O)c3ccccc3)nc2n1 (stereo not given),u,-7%,0%,3.3µM*,2%,8.2µM*
CCCCCCSc1ccc(-c2nc3cnccn3c2NC2CCCCC2)cc1,1%,4%,x,u,x,u
O=[N+]([O-])c1cccc(NC2=NCCC2)c1,-9%,u,0%,13µM*,-1%,i
O=Cc1ccc(N2N=C(c3ccccc3)CC2c2ccccc2)cc1 (stereo not given),-21%,-2%,u,i,u,i
Cc1cccc(S(=O)(=O)c2c(N)n(-c3ccccc3)c3nc4ccccc4nc23)c1,4%,8%,-1%,i,8%,2.9µM*
SMILES,HT1080NT lethal,HT1080 IDH1KD tx,SW480 rerep,KB-3-1 cytotox,MCF10A rerep,KB-V1 cytotox
CCOCCCNCc1ccc(OC)cc1,8%,21%,1%,i,1%,i
CC1CCN(C(=O)COC(=O)c2cc(Cl)c3c(c2)OCO3)CC1,3%,3%,-1%,i,-2%,21µM*
NCC(=O)NCC(=O)OCc1ccccc1,9%,8%,-29%,i,1µM*,i
O=C(CSc1nc2ccc(Cl)cc2[nH]1)NC1CCCc2ccccc21 (stereo not given),-21%,u,4%,i,u,i
C/C(=N\NC(=O)c1n[nH]c2c1CCC2)c1cccs1,16%,17%,u,i,-5%,i
Cn1c(=O)c2c(ncn2CC(=O)OCC(=O)Nc2cccc(C#N)c2)n(C)c1=O,6%,7%,x,i,x,i
O=C(O)CCC(=O)Nc1ccc(Oc2ncnc3cc(Cl)ccc23)nc1,13%,6%,-7%,u,-1%,i
CC(C)C(=O)N1CCCC1(C)C(=O)Nc1ccc(F)cc1 (stereo not given),14%,27%,x,i,x,i
CN(c1ccc(F)cc1)S(=O)(=O)c1ccc(Cl)c(C(=O)NCC2(N3CCOCC3)CCCCC2)c1,0%,-5%,-7%,i,9%,18µM*
CCOC(=O)c1c(C)oc2c1c(C=NCCO)c(O)c1ccccc12,u,23µM*,11%,i,u,i
CC(=O)N(CC#CCN(C(C)=O)c1ccccc1)c1ccccc1,-1%,-12%,x,i,x,i
O=C(CN1CCC(C(=O)c2ccc(F)cc2)CC1)Nc1ccccc1,u,u,1%,i,2%,4.6µM*
COc1ccc(OC(=O)c2nc(SCc3ccccc3C)ncc2Cl)cc1,x,x,x,i,x,u
CCCOc1ccc(-c2nonc2NC(=O)COc2ccc(C)cc2)cc1OCCC,x,x,x,i,x,i
CCOc1ccc(Cn2c(=O)sc3ccccc32)cc1OC,-16%,-8%,-6%,u,u,12µM*
Cc1ccc(Nc2nc(NCCO)c3ccccc3n2)cc1C,23µM*,23µM*,u,i,u,i
N#Cc1cccc2c1-c1ccccc1/C2=N/NC(N)=S,6.5µM*,21µM*,24%,u,u,u
Cc1nc(N/N=C/c2ccccn2)sc1C,13µM*,15µM*,21µM*,26µM*,u,u
COc1ccc(-c2csc(N(CCCN(C)C)C(=O)c3ccc(Br)cc3)n2)cc1,21µM*,21µM*,1%,i,8%,u
Cc1nc2sccn2c1-c1csc(NCc2ccccc2)n1,u,7%,17%,u,1%,13µM*
